# Results as given in the supplement of paper PMC10849652.
# The full data set covers some 8,800 targets. This sample favours those with a hit. About 0.5% of all pairs of compound and target were hits. A number with no mark means an inactive call.
# Key:
# Assay in all cases: log2 fold change, soluble protein after heating vs DMSO (PISA); higher = thermal stabilisation; K562 lysate, 10 uM; active = over 0.2 and 3.5 SD of the protein, either way, in both replicates (recomputed)
# nilotinib = compound: Cc1cn(-c2cc(NC(=O)c3ccc(C)c(Nc4nccc(-c5cccnc5)n4)c3)cc(C(F)(F)F)c2)cn1 [nilotinib]
# Method in brief: (§1)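 Values give the log-two fold change in thermal stability against solvent controls, from duplicates. Crude K562 extract at 1 mg/mL protein, made by dounce homogenisation in PBS pH 7.4 with 1 mM MgCl2, was treated with 10 μM compound for 30 min. After 3 min heating across 48°C-58°C, aliquots were pooled, adjusted to 0.5% NP-40 at 4°C and centrifuged at 21,000xg for 90 min. The supernatant was measured by TMTpro 16plex LC-MS/MS with channel sums equalised.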
# [1] = compound: Cc1nc(Nc2n[nH]c3c2CN(C(=O)N[C@H](CN(C)C)c2ccccc2)C3(C)C)c2sccc2n1
# Method in brief: as §1
# dasatinib = compound: Cc1nc(Nc2ncc(C(=O)Nc3c(C)cccc3Cl)s2)cc(N2CCN(CCO)CC2)n1 [dasatinib]
# Method in brief: as §1
# [2] = compound: Cc1ncc(-c2ccnc(Nc3ccc(S(C)(=O)=O)cc3)n2)n1C(C)C
# Method in brief: as §1
# [3] = compound: Cn1cc(-c2ccc3c(c2)CCN3C(=O)Cc2cccc(C(F)(F)F)c2)c2c(N)ncnc21
# Method in brief: as §1
# quisinostat = compound: Cn1cc(CNCC2CCN(c3ncc(C(=O)NO)cn3)CC2)c2ccccc21 [quisinostat]
# Method in brief: as §1
# tipifarnib = compound: Cn1cncc1[C@@](N)(c1ccc(Cl)cc1)c1ccc2c(c1)c(-c1cccc(Cl)c1)cc(=O)n2C [tipifarnib]
# Method in brief: as §1
# [4] = compound: NC(=O)Nc1cc(-c2cccc(F)c2)sc1C(=O)N[C@H]1CCCNC1
# Method in brief: as §1
# [5] = compound: NC(=O)c1cnc(N[C@@H]2CCCC[C@@H]2N)nc1Nc1cccc(-n2nccn2)c1
# Method in brief: as §1
# [6] = compound: NC1(c2ccc(-c3nc4ccn5c(=O)[nH]nc5c4cc3-c3ccccc3)cc2)CCC1
# Method in brief: as §1
# [7] = compound: NCC(=O)Nc1ccc(-n2nc(C(F)(F)F)cc2-c2ccc3c(ccc4ccccc43)c2)cc1
# Method in brief: as §1
# vorinostat = compound: O=C(CCCCCCC(=O)Nc1ccccc1)NO [vorinostat]
# Method in brief: as §1
# silmitasertib = compound: O=C(O)c1ccc2c(c1)nc(Nc1cccc(Cl)c1)c1ccncc12 [silmitasertib]
# Method in brief: as §1
# [8] = compound: O=C1NC(=O)C(c2cnc3ccccn23)=C1c1cn2c3c(cc(F)cc13)CN(C(=O)N1CCCCC1)CC2
# Method in brief: as §1
# entospletinib = compound: c1cn2cc(-c3ccc4cn[nH]c4c3)nc(Nc3ccc(N4CCOCC4)cc3)c2n1 [entospletinib]
# Method in brief: as §1
# UniProt Q9BVP2, sequence (Q9BVP2 whole entry, looked up): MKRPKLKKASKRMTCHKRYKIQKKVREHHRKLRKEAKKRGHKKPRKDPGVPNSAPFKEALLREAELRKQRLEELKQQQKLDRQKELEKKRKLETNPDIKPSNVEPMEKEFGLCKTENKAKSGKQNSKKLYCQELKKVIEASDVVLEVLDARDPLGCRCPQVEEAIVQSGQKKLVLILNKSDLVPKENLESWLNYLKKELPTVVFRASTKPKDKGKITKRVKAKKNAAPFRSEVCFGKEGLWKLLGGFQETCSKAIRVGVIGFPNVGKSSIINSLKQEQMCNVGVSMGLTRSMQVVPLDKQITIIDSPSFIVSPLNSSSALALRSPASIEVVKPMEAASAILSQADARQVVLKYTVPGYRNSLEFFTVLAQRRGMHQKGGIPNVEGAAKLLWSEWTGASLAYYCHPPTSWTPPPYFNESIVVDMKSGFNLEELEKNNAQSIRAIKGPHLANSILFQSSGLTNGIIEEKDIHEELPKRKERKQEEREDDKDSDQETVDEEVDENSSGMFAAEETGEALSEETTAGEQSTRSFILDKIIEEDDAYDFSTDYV
# UniProt O15379, sequence (O15379 whole entry, looked up): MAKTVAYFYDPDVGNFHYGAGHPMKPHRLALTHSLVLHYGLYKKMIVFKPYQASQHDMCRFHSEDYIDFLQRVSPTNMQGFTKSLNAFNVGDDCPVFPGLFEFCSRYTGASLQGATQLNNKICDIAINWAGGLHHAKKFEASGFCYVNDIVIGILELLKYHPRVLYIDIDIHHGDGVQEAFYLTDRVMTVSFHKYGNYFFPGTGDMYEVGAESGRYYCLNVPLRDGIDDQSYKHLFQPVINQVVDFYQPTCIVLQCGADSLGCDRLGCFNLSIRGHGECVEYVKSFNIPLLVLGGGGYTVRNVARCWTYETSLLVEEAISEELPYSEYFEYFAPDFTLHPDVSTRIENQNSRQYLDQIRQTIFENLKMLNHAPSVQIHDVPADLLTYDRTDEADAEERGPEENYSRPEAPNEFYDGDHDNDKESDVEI
# UniProt Q9NVX7, sequence (Q9NVX7 whole entry, looked up): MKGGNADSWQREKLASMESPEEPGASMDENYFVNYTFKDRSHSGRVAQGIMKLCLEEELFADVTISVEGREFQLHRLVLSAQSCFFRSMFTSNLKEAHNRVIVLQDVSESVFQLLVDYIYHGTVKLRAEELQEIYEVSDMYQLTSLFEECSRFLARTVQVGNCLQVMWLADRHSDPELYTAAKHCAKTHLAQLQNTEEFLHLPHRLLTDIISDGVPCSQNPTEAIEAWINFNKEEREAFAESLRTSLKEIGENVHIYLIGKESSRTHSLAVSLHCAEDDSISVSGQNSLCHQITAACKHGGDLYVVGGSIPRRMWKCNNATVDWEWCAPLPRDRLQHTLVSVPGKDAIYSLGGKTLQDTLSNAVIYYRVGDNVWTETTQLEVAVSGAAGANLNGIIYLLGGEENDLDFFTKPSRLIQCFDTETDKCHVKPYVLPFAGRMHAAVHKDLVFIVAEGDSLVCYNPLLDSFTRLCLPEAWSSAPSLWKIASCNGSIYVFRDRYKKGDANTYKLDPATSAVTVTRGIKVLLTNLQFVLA
# UniProt Q99714, sequence (Q99714 whole entry, looked up): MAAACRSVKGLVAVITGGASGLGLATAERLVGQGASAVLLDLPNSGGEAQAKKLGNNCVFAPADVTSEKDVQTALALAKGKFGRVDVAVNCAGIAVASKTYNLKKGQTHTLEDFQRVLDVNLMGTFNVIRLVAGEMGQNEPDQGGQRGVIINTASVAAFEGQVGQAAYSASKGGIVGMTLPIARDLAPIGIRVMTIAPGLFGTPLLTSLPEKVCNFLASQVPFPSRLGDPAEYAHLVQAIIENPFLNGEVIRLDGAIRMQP
# UniProt Q3T8J9, sequence (Q3T8J9 whole entry, looked up): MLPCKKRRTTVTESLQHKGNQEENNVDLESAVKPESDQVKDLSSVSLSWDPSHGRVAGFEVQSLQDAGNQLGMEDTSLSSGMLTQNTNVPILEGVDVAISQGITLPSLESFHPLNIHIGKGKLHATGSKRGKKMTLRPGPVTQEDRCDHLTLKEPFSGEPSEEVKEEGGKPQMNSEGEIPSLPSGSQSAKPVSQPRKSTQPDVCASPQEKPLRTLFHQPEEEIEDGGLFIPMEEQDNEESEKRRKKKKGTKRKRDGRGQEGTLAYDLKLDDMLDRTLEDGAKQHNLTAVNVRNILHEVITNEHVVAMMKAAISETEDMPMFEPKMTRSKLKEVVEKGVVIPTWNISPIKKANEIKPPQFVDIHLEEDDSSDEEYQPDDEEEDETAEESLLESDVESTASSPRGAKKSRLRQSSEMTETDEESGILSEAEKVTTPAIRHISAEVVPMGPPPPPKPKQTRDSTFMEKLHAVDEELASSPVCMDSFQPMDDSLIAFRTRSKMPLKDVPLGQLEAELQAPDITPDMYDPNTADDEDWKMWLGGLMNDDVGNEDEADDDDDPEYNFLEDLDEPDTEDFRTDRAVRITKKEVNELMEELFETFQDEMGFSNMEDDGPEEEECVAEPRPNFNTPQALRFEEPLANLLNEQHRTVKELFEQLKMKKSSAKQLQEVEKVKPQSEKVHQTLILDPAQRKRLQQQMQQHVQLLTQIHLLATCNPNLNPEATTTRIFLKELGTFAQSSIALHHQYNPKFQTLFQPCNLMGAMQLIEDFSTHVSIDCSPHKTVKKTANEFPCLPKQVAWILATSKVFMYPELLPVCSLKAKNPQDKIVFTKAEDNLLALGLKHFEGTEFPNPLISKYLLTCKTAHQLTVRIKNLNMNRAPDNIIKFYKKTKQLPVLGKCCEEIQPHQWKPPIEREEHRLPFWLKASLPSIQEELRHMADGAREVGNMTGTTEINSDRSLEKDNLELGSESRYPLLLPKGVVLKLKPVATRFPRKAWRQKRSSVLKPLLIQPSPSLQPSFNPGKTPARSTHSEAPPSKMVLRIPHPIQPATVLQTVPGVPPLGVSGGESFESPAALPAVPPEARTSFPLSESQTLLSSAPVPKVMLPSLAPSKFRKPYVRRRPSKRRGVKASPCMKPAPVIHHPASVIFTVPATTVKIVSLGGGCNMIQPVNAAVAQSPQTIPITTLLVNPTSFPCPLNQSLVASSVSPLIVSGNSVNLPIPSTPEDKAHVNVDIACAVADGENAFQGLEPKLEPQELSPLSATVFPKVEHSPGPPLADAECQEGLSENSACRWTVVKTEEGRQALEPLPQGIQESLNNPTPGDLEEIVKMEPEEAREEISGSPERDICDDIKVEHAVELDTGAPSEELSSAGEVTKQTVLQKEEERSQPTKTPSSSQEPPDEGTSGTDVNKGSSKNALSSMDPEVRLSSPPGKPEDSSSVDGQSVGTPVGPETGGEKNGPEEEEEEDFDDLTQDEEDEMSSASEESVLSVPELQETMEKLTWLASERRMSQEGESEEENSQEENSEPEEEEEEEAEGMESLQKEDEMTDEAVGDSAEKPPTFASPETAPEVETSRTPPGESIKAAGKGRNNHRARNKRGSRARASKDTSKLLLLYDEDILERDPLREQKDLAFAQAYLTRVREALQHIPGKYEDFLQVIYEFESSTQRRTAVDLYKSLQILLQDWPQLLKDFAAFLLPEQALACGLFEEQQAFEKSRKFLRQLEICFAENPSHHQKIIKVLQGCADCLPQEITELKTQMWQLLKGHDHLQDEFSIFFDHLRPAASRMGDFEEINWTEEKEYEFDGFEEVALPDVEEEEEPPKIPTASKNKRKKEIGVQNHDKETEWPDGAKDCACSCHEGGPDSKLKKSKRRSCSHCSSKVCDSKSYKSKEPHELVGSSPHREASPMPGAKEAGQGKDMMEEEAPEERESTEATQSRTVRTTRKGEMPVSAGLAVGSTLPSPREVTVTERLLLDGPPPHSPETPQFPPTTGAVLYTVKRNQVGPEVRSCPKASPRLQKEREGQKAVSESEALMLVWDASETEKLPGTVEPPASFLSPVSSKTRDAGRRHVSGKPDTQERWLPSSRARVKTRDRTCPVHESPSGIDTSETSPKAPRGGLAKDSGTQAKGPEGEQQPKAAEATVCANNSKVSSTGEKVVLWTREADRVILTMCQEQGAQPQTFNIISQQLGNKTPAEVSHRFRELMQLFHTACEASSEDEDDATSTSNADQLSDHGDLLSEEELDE
# UniProt Q8IU81, sequence (Q8IU81 whole entry, looked up): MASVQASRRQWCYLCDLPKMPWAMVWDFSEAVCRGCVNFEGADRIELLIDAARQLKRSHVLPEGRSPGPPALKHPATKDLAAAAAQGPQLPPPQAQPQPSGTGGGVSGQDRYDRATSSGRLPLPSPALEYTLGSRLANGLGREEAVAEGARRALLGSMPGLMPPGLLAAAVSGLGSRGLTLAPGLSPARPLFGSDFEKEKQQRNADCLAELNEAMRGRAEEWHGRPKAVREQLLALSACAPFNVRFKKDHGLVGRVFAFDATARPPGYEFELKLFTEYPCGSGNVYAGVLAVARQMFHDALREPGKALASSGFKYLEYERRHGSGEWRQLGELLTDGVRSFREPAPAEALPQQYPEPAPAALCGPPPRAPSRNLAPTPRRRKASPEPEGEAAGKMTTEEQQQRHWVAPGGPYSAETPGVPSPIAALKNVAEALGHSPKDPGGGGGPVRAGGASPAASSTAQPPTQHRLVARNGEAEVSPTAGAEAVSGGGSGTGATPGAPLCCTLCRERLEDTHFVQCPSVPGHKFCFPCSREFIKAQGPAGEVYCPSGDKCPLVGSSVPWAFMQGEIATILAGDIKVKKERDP
# UniProt P04792, sequence (P04792 whole entry, looked up): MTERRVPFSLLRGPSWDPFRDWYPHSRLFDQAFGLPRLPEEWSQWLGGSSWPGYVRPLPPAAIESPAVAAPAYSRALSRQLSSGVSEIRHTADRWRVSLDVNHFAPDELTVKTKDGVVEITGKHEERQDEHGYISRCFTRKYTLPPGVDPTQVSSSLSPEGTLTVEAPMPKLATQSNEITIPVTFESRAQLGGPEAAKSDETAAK
# UniProt Q6DN03, sequence (Q6DN03 whole entry, looked up): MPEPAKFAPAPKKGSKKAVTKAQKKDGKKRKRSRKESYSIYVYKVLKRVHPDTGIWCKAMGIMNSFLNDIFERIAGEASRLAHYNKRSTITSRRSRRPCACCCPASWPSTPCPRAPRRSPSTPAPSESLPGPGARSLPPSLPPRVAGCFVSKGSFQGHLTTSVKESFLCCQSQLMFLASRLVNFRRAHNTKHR
Target,log2 fold change (nilotinib),log2 fold change [1],log2 fold change (dasatinib),log2 fold change [2],log2 fold change [3],log2 fold change (quisinostat),log2 fold change (tipifarnib),log2 fold change [4],log2 fold change [5],log2 fold change [6],log2 fold change [7],log2 fold change (vorinostat),log2 fold change (silmitasertib),log2 fold change [8],log2 fold change (entospletinib)
IMPDH2 (UniProt P12268),0,-0.009,-0.036,-0.009,0.004,-0.073,0.029,0.006,-0.016,0.031,0.002,-1.14 (active),0.004,0.004,0.014
GON4L (UniProt Q3T8J9),0.003,0.012,0.025,0.067,0.041,-0.061,-0.01,0.019,-0.02,0.022,-0.051,-0.162,0.066,-0.076,0.067
HMGB1 (UniProt P09429),0.056,-0.002,0.03,0.064,-0.03,0.108,0.026,-0.021,0,-0.011,-0.024,0.083,0.017,0.098,-0.014
GMDS (UniProt O60547),-0.023,0.05,-0.043,-0.03,-0.013,-0.041,0.029,0.038,-0.005,-0.029,0.027,-0.309 (active),0.041,-0.016,0.032
GRK6 isoform 2 (UniProt P43250),-0.024,0.094,0.023,0.005,-0.014,-0.043,0,0.012,0.028,-0.097,0.001,-0.227,0.48 (active),-0.012,-0.123
HIST2H2BC (UniProt Q6DN03),0.003,-0.021,0.051,-0.01,-0.079,-0.014,0.037,0.016,-0.01,0.058,0.018,0.133,-0.098,-0.019,-0.062
GSK3B isoform 2 (UniProt P49841),-0.06,0.576,-0.023,0.64 (active),-0.028,-0.084,0.003,0,0.061,-0.039,0.02,0.253,0.421,0.657,0.05
HAUS2 (UniProt Q9NVX0),0.036,-0.033,-0.028,0.069,0.05,-0.04,-0.034,-0.014,-0.094,0.037,-0.052,-0.514 (active),-0.037,0.039,-0.029
IRAK1 (UniProt P51617),-0.036,0.011,0.051,0.112,0.131,-0.145,0.016,0.373 (active),0.005,-0.005,-0.073,-0.359 (active),0.205,-0.014,0.232
KHDRBS1 (UniProt Q07666),-0.032,-0.012,-0.048,-0.011,-0.003,0.037,0.032,0.005,0.011,0.028,0.005,-0.583 (active),0.018,0.016,0.008
HSP90AA4P (UniProt Q58FG1),-0.157,0.052,0.029,-0.062,0.038,-0.145,0.01,-0.065,-0.047,-0.024,0.026,0.047,-0.087,-0.047,0.017
HDAC3 (UniProt O15379),-0.079,-0.019,0.04,-0.026,0.007,-0.004,-0.102,0.038,-0.004,-0.049,-0.016,-0.264 (active),-0.027,-0.008,0
HSD17B10 (UniProt Q99714),0,-0.044,-0.034,-0.001,-0.017,-0.01,0.008,0.013,-0.002,0.005,0.04,-0.826 (active),-0.011,-0.025,-0.004
IRF2BP1 (UniProt Q8IU81),0.018,0.016,-0.082,-0.019,0.032,-0.099,-0.124,0.057,-0.03,0.045,0.021,-0.4 (active),-0.003,-0.03,0.01
HSPB1 (UniProt P04792),-0.001,0.003,-0.032,0.012,0.015,0.025,-0.006,0.006,0,0.006,0.019,-0.013,-0.027,-0.001,0.013
GNL3 (UniProt Q9BVP2),0.008,-0.022,-0.005,0.029,-0.003,-0.164,0.013,0.038,0.022,-0.031,0.017,-0.142,0.008,-0.041,0.018
IL18R1 (UniProt Q13478),0.02,0.136,0.181,-0.108,0.004,0.067,0.118,0.155,-0.055,0.211,-0.246,0.198,-0.33,0.075,-0.084
GPN2 (UniProt Q9H9Y4),-0.065,0.046,0.062,-0.009,-0.046,-0.022,0.013,-0.008,0.01,-0.034,0.006,-0.093,0.009,-0.062,0.203
KBTBD4 isoform 2 (UniProt Q9NVX7),0.063,-0.019,-0.017,-0.086,-0.022,-0.038,0.154,0.086,-0.018,-0.039,0.025,-0.311 (active),0.012,-0.023,-0.012
HADHB (UniProt P55084),0.052,-0.028,-0.026,0.022,0.066,-0.064,0.028,-0.122,-0.076,0.073,0.047,-0.199,-0.033,0.269,0.063
